The results in this text go back to ChEMBL document CHEMBL3988442, “University of Dundee, Small-Polar-MMV Screening Library” (2021).

Structures are written as SMILES. The whole screen tested about 48,000 compounds, of which about 13,000 (27%) showed an effect of 50% or more. This is one part of the list.

The subject of the test is Wolbachia pipientis. The experiment in a line: Anti-Wolbachia Cell-Based Screen. It is filed as functional. Details: scale not given: in the data most compounds retested in dose-response had high values. Conditions: 5 µM.
In the case of `CCSc1ncc(CN2C[C@H]3CC[C@@H]2CN(C2CCOCC2)C3)cn1`, the “Percent Effect” value was 15.93%.
Take `CCc1csc(CNc2nc3c(s2)c(C)nn3C)n1`: the “Percent Effect” value is given as -26.31%.
Take `CC(C)c1noc(CCC(=O)NCC(c2ccco2)N2CCCC2)n1` (centres undefined): the “Percent Effect” value is recorded as -11.99%.
In the case of `COc1ccc(-c2nccn2CC(O)CN2CCCC2)c(F)c1` (centres undefined), the “Percent Effect” value was 5.429%.
For `COCCN1CCC(CNC(=O)Nc2ccc(-c3ccccc3)cc2)C1` (centres undefined), the “Percent Effect” value is -0.2028%.
Under `O=C(c1ccccn1)N1CCN(c2ccc(-n3cccc3)nn2)CC1` stands 9.922%; under `Cc1n[nH]c(C)c1Sc1ccccc1NC(=O)N1CCOCC(O)C1` (centres undefined), -4.124%; under `Cc1nnc2n1CC(CNc1ncnc3ccccc13)CC2` (centres undefined), -0.4612%.
Under `Cc1c(C(=O)N2CCC2(C)C)nnn1-c1cccc2cccnc12` stands 0.9445%; under `Cc1nc(CN2C(=O)CC[C@@H]3[C@H]2CCN3C2CCOC2)cs1.O=C(O)C(F)(F)F` (some centres undefined), 91.6%; under `CS(=O)(=O)NCC(=O)N[C@H]1CN(c2cnccn2)C[C@@H]1C1CC1`, 0.2443%.
With `CC1(CCNC(=O)NCc2ccsc2)OCCO1` the figure was -10.92%; with `CN1CCN(c2cc(N3CCCC3CO)ncn2)Cc2ccccc21` (centres undefined), 10.62%; with `COCCN1CC[C@@H](O)[C@@H]1Cc1ccccc1.O=C(O)C(F)(F)F`, 8.923%.
`COCCn1cnnc1Cn1ccnc1-c1ccsc1`: the “Percent Effect” value was determined as -0.8108%.
For the molecule `CN(C)S(=O)(=O)N1CC[C@]2(C[C@H](Oc3cccnc3)CO2)C1.O=C(O)C(F)(F)F`, the “Percent Effect” value stood at -11.38%.
For `Cc1nc(C)c(CN2CCOC[C@H](Oc3ccccc3)C2)s1`, the “Percent Effect” value was -8.964%.
Take `CS(=O)(=O)N1CCC(NC(=O)COc2ccc3ccccc3c2)CC1`: the “Percent Effect” value is on record as 103.7%.
Take `Cc1ccccc1CC(C)(C)NC(=O)COc1cccc(C(N)=O)c1`: the “Percent Effect” value was 8.164%.
Under `CC(=O)N1CCCN(S(=O)(=O)c2cc3ccccc3o2)CC1` stands -15.12%; under `CCCC1CCCN(C(=O)Nc2cccnc2OC)CC1` (centres undefined), 9.171%; under `OC1(Cn2ccc3ncccc32)CCN(Cc2cccs2)CC1`, 107.1%.
With `Cc1ccccc1Cc1nc(CSc2nnc(N)n2C2CC2)no1` the figure was 8.42%.
Regarding `CC(C)(C)c1oc(C(N)=O)cc1CN1CCOC(C(F)(F)F)C1` (centres undefined), the “Percent Effect” value is -3.878%.
Under `CCn1nc(C)c2c1cnn2CC(=O)NC(C)c1cccc(OC)c1` (centres undefined) stands 108.9%; under `CC1CN(C(=O)c2cc(=O)[nH]c3ccc(F)cc23)CCO1` (centres undefined), 4.129%; under `COC(=O)CN1CCN(c2cccc(C)c2)CC1`, -56.86%.
Under `CC1CCN(CC(O)CN2CCn3c(nnc3C3CC3)C2)CC1` (centres undefined) stands -2.379%; under `Cc1cc(NC(=O)NCC(c2ccccc2)N2CCOCC2)n(C)n1` (centres undefined), 108.2%; under `C1CC(CN2CCCCC2C2OCCO2)C1` (centres undefined), 19.65%.
As for `CC(C)Cc1cn(C2CCN(C(C)CCn3cccn3)CC2)nn1` (centres undefined), the “Percent Effect” value was found to be 2.161%.
Turning to `Cn1ccnc1CN1CCCC1Cn1cccn1` (centres undefined), the “Percent Effect” value was 107.8%.
With `O=C1CC(C(=O)N2CCc3sccc3C2)CN1Cc1cccnc1` (centres undefined) the figure was -4.394%; with `Cc1cccc(N2CC[C@H]3[C@H]2CCN3C(=O)c2cnn(C)c2)n1`, 8.202%; with `COc1ccc2c(c1)CCN(Cc1cscn1)CC2`, -16.58%.
For the molecule `O=C1[C@@H]2CCN(Cc3ccc(F)cc3)C[C@@H]2OCCN1c1cccnc1`, the “Percent Effect” value was -21%.
With `CCOc1ccnc(N2CCN(Cc3ncccc3C)CC2)n1` the figure was -12.42%; with `COc1cnc(N2C[C@@H](CN3CCOCC3)[C@@H](CO)C2)nc1`, -6.772%; with `CCc1cc(=O)[nH]c(NC2CCN(S(=O)(=O)c3ccccc3)CC2)n1`, 74.59%.
As to `CN1CCc2ccc(NCc3cccs3)cc2C1=O`, the “Percent Effect” value was determined as -3.883%.
With `CC(=O)NCCC(=O)Nc1sccc1C(=O)C(C)(C)C` the figure was 21.69%; with `Cc1nc(CN2CCN(C)C(=O)C23CCN(C(C)C)CC3)cs1.O=C(O)C(F)(F)F`, 114.4%.
As to `Cc1cnn(CCC(=O)N2CCCC(c3nc(C)no3)C2)c1` (centres undefined), the “Percent Effect” value is 6.871%.
`Cc1cc(NC(=O)NCCc2cscn2)nn1C`: the “Percent Effect” value is given as -10.8%.
Under `O=C(NCCSc1cnn[nH]1)c1c[nH]nc1C1CCCCC1` stands -9.483%; under `CC1(C)CC(N(Cc2cccnc2)Cc2cccc(F)c2)CC(C)(C)N1.O=C(O)CC(O)(CC(=O)O)C(=O)O`, 152.9%; under `CCc1nc(C)c(C(=O)N2CCCN(Cc3cnn(C)c3)CC2)s1`, -6.859%.
For `CCOC(=O)CSc1nnc(C(N)CC(C)C)o1.Cl` (centres undefined), the “Percent Effect” value turned out to be 98.1%.
Turning to `CC(=O)N1CCCC(c2ccc(CO)c(-c3c(C)noc3C)n2)C1` (centres undefined), the “Percent Effect” value is reported as 98.56%.
Take `Cc1cnn(CC2CN(Cc3nc(C)c(C)o3)CCO2)c1` (centres undefined): the “Percent Effect” value is listed as 94.42%.
Under `Cc1c[nH]nc1C1CCCCN1C(=O)CC1(O)CCCCC1` (centres undefined) stands 121.5%; under `C=C(C)COc1ccccc1NC(=O)N1CCCCC1CO` (centres undefined), -1.415%.
Turning to `O=C(NCC1CC1)N1CCN(Cc2ccc3c(c2)OCCO3)CC1`, the “Percent Effect” value is reported as 1.258%.
Under `CC(C)c1cc(N[C@@H](CO)C(N)=O)n2nccc2n1` stands 27.01%; under `c1cnn(CCN2CCOC(Cn3cccn3)C2)c1` (centres undefined), 108.3%; under `COc1cc2c(c(OC)c1OC)CCN(CCN1CCCCC1)CC2`, 112.9%.
With `CN(C)C(=O)c1cccnc1SCc1ccccc1C#N` the figure was 100.1%.
Under `O=C(CCC1CCCC1)N1C[C@H]2CC[C@@H]1CN(Cc1ccncc1)C2` stands 3.308%.
Regarding `COCCOc1ccc(CNc2nc3ccccc3nc2N)cn1`, the “Percent Effect” value worked out at 162.2%.
Consider `Cc1ccc(CCCC(=O)N(C)CCN2CCOCC2)cc1`, for which the “Percent Effect” value is reported as -4.729%.
Under `CN(C)CCO[C@@H]1CC[C@H]2[C@H]1OCCN2C(=O)CCc1ccccc1.O=C(O)C(F)(F)F` stands -7.187%; under `Cc1cccc(NC(=O)CN(C)C(=O)c2ccc(OC(C)C)nc2)n1`, 4.087%.
Regarding `Cc1nnc2n1CCN(c1nc3ccccc3o1)C2`, the “Percent Effect” value was 7.974%.
With `COc1ccc(N)c(N2CCN(C(C)=O)CC2)n1` the figure was -3.558%.
As for `COCCN(C)C[C@@H]1CN(C(=O)c2ccc(C)c(Cl)c2)C[C@@H]1CO`, the “Percent Effect” value was found to be 113.4%.
Under `CN(C)CCN1CCCC12CCN(C(=O)c1ccoc1)CC2.O=C(O)C(F)(F)F.O=C(O)C(F)(F)F` stands 109.3%.
As to `CC(C)CCn1cc(C(C(=O)O)N2CCSCC2)cn1` (centres undefined), the “Percent Effect” value was 100.1%.
Under `C=C(C)CN1C(=O)CC(Cc2ccc(F)cc2)C1=O` (centres undefined) stands -35.72%.
For `COC(=O)CCCn1ccnc1C(C)c1ccccc1` (centres undefined), the “Percent Effect” value is 30.01%.
On to `O[C@H]1[C@H](n2cc(-c3cncnc3)nn2)c2ccccc2C12CCNCC2`, for which the “Percent Effect” value is given as -31.96%.
As to `O=C(O)C(F)(F)F.c1ccc2c(c1)N(CC1CCOC1)CC21CCN(c2cnccn2)CC1` (centres undefined), the “Percent Effect” value is 103.7%.
As to `CC(=O)N1CCO[C@@H]2CN(C(=O)NCc3ccccc3)CC[C@@H]2C1`, the “Percent Effect” value is given as 88.95%.
On to `C=C(C)CN(CC)Cc1nc(CC)no1`, for which the “Percent Effect” value amounted to 1.944%.
Under `Cl.OC1(Cn2ccc3ncccc32)CCN(Cc2ccccn2)CC1` stands -13.22%; under `Cc1ccc(CN2C(=O)CC[C@]23CC[C@@H](NCC2CCOC2)CC3)cc1.O=C(O)C(F)(F)F` (some centres undefined), -23.04%; under `Cc1noc(C)c1CN1C[C@@H](NS(=O)(=O)N(C)C)[C@H](C(C)C)C1`, -5.186%.
With `COc1cccc(OCC2CCCN(C(=O)c3ccc(N)nc3)C2)c1` (centres undefined) the figure was -26.62%; with `O=C(CC1CC1)N1CCC(O)(CN2CCN(c3ccccc3)CC2)C1` (centres undefined), 113.7%.
With `CN(CCc1cn[nH]c1)Cc1nc(Cc2cccc(C(F)(F)F)c2)no1` the figure was -3.312%; with `CC(=O)N1CCCn2nc(CNS(=O)(=O)c3cc(C)cs3)cc2C1`, -1.939%; with `FC(F)(F)c1cc(C2CCCN(Cc3ccncc3)C2)n[nH]1` (centres undefined), -5.824%.
Take `Cc1nc(C)c(C)c(NCCSCc2[nH]cnc2C)n1`: the “Percent Effect” value is recorded as -16.36%.
With `O=C(NCc1cccnc1N1CCCCC1)c1ccc2[nH]nnc2c1` the figure was 79.06%; with `Cc1noc(C)c1CN1CCOCC12CCN(c1cnccn1)CC2.O=C(O)C(F)(F)F`, 82.98%; with `CCNc1ncc(C(=O)NCc2csc(C)n2)cn1`, -20.21%.
Take `COC(=O)N1CC2=CC(C)(C)COc3ccc(OC)c(c32)C1`: the “Percent Effect” value is 125.4%.
With `Cc1n[nH]cc1CNCC1(c2ccccc2Cl)CCOCC1` the figure was 10.52%; with `O=C(CCc1ccccn1)N1CCCC(n2cncn2)C1` (centres undefined), 108%; with `CC(C)N1CC(C(=O)NCCOc2ccc3c(c2)OCO3)CC1=O` (centres undefined), 7.499%.
On to `Cn1c(C2CC2)nc2cc(NC(=O)C3(O)CCCC3)ccc21`, for which the “Percent Effect” value was determined as -3.273%.
With `O=C(c1cccc(OC2CCCC2)c1)N1CCCC(n2cncn2)C1` (centres undefined) the figure was -3.661%.
Turning to `CCC(=O)N1CC[C@@H]2[C@H](CC1)N(Cc1cccc(C)n1)CCS2(=O)=O.O=C(O)C(F)(F)F`, the “Percent Effect” value is reported as -0.9694%.
`COCCNC(=O)[C@H]1C[C@@H]2CCN(c3ccccc3)C[C@H]2O1.O=C(O)C(F)(F)F`: the “Percent Effect” value amounted to 88.58%.
Under `COCCC1COC2(CCN(C(=O)C3CCCC3)CC2)C1` (centres undefined) stands -1.347%.
Take `Cc1ccc(CNC(=O)Nc2nnc(C3CC3)s2)n1C`: the “Percent Effect” value is -14.35%.
Under `CCC1=N[C@@]2(CC[C@@H]3CN(S(=O)(=O)CC)C[C@@H]32)C(=O)N1CCOC` stands -7.119%; under `Cn1cnn(Cc2ccccc2F)c1=O`, -4.03%.
With `Cc1cnn(C2CN(Cc3nc(-c4ccccn4)no3)C2)c1` the figure was 99.99%; with `O=C(c1ccsc1)N1C[C@H]2CN(Cc3cccc(F)c3)C(=O)[C@H]2C1`, -13.46%.
Under `COc1ccc(NC(=O)N2CCOCC(CN(C)C)C2)c(C)c1` (centres undefined) stands -4.922%; under `Nc1cc(-c2c[nH]nc2C2CCCCN2C(=O)C2CCCC2)ccn1` (centres undefined), 118.9%.
`CN(CC(O)CO)C(=O)c1coc(COc2cccc(F)c2)n1` (centres undefined): the “Percent Effect” value is on record as -18.15%.
`O=C(O)C(F)(F)F.O=C1[C@@H]2CN(C3CCOCC3)C[C@H]2CCN1CC1CC1`: the “Percent Effect” value came to -15.82%.
Take `Cc1nc(C)c(C)c(NCCSc2ccccn2)n1`: the “Percent Effect” value was -2.821%.
